{
  "source": "PubChem BioAssay (EPA / NIEHS)",
  "note": "Active and inactive are the calls of the source. The calls were made as follows: active = hit-call score of the fitted dose curve at least 0.9, where 1 is the maximum; inactive = score below 0.9.",
  "data": [
    {"assay": "ATG_M_06_CIS: Attagene CIS-FACTORIAL HepG2 Assay for M06 Transcription Factor (Internal Marker) (AID 2282950)", "settings": "HepG2 Attagene CIS-FACTORIAL M06 internal marker reporter; actives raise or lower the signal", "protocol": "ATG_CIS is a cell-based, multiplexed-readout assay that uses HepG2, a human liver cell line, with measurements taken at 24 hours after chemical dosing in a 24-well plate.ATG_M_06_CIS is one of 52 assay component(s) measured or calculated from the ATG_CIS assay. It is designed to make measurements of mRNA induction, a form of inducible reporter, as detected with fluorescence intensity signals by Reverse transcription polymerase chain reaction (RT-PCR) and Capillary electrophoresis technology.Data from the assay component ATG_M_06_CIS was analyzed into 1 assay endpoint. This assay endpoint, ATG_M_06_CIS, was analyzed with bidirectional fitting relative to DMSO as the negative control and baseline of activity. Using a type of inducible reporter, measures of mRNA for gain or loss-of-signal activity can be used to understand the background control at the transcription factor-level as they relate to the gene . Furthermore, this assay endpoint can be referred to as a secondary readout, because this assay has produced multiple assay endpoints where this one serves a background control function. To generalize the intended target to other relatable targets, this assay endpoint is annotated to the background measurement intended target family, where the subfamily is internal marker.\nHuman liver HepG2 cells are transiently transfected with multiple reporter transcription units (MRTUs) in 6-well plates using FuGene 6 reagent (Roche; 3 ml FuGene/1 mg DNA). The MRTU constructs are regulated by a cis-regulating element (promoter). […] A major difference between the CIS and TRANS system is that in CIS activities of endogenous TFs are measured, whereas the TRANS assay evaluates changes in activities of exogenous, chimeric NR-Gal4 proteins. […] At the end of 24 hour incubation, total RNA was isolated using TriZol reagent (Invitrogen). The isolated RNA is then reverse-transcribed using oligo(dT) primer and Mo-MLV reverse transcriptase (Invitrogen) with DNAse I (Ambion) treatment for 30 min. The one-tenth of the produced cDNA was amplified by PCR using Taq DNA polymerase (Invitrogen) and two reporter sequence-specific primers. The PCR products were fluorescently labeled by primer extension with 6-arboxyfluorescein (6-FAM) 5'-labeled reporter sequence-specific primer (2 min at 95 C, 20 s at 68 C and 10 min at 72 C) and these products were digested with 5U of HpaI (New England Biolabs) for 2h at 37 C. The fragments were purified using Qiaquick PCR columns (Qiagen), analyzed on an ABI 3130xL genetic analyzer (Applied Biosystems) with peak positions identified by using a set of X-rhodamine (ROX)-labeled MapMarker1000 molecular weight standards (BioVentures). The raw capillary electrophoresis data was processed using Attagraph software (Attagene).", "values": [
      {"smiles": "CC(C)C(=O)OCC=Cc1ccccc1", "outcome": "inactive"},
      {"smiles": "CC(C)(C)c1ccc(S)cc1", "outcome": "inactive"},
      {"smiles": "CCCC1CCOC(C)S1", "note": "(stereo not given)", "outcome": "inactive"},
      {"smiles": "CC(=O)OCC=C(C)CCC=C(C)CCC=C(C)C", "outcome": "inactive"},
      {"smiles": "CCC(C)COC(=O)CC(C)C", "note": "(stereo not given)", "outcome": "inactive"},
      {"smiles": "CC(=O)c1ccc(O)cc1", "outcome": "inactive"},
      {"smiles": "CC(=O)C1C(=O)C=C(C)OC1=O", "note": "(stereo not given)", "outcome": "inactive"},
      {"smiles": "CCOC(=O)CC1(C)OCC(C)O1", "note": "(stereo not given)", "outcome": "inactive"},
      {"smiles": "NC(=O)NC(N)=O", "outcome": "inactive"},
      {"smiles": "CCCCCCCCCCCCS", "outcome": "inactive"},
      {"smiles": "Cc1cccc(C)c1", "outcome": "inactive"},
      {"smiles": "CCCCOCCOCCO", "outcome": "inactive"},
      {"smiles": "Nc1ccc(O)c(N)c1", "outcome": "inactive"},
      {"smiles": "CC=CC(=O)C1=C(C)C=CCC1(C)C", "outcome": "inactive"},
      {"smiles": "O=C1CCCCCCCCCCCC(=O)OCCO1", "outcome": "inactive"},
      {"smiles": "Nc1ccc(N)c([N+](=O)[O-])c1", "outcome": "inactive"},
      {"smiles": "C=C(C)C(N)=O", "outcome": "inactive"},
      {"smiles": "CCCO", "outcome": "inactive"},
      {"smiles": "CCCCOC(=O)C(C)OC(=O)CCC", "note": "(stereo not given)", "outcome": "inactive"},
      {"smiles": "O=C(c1ccc(OCCN2CCCCC2)cc1)c1c(-c2ccc(O)cc2)sc2cc(O)ccc12", "outcome": "inactive"},
      {"smiles": "C=C1CC/C=C(\\C)CC[C@@H]2[C@@H]1CC2(C)C", "outcome": "inactive"},
      {"smiles": "NC(=O)c1cnccn1", "outcome": "inactive"},
      {"smiles": "NCCN1CCNCC1", "outcome": "inactive"},
      {"smiles": "CC(=O)OC(C)(C)C", "outcome": "inactive"},
      {"smiles": "CCCO[Si](OCCC)(OCCC)OCCC", "outcome": "inactive"},
      {"smiles": "C=CC(O)CCCCC", "note": "(stereo not given)", "outcome": "inactive"},
      {"smiles": "C=COCC1CCC(COC=C)CC1", "note": "(stereo not given)", "outcome": "inactive"},
      {"smiles": "c1ccc(Sc2ccccc2)cc1", "outcome": "inactive"},
      {"smiles": "NC(=O)c1cccnc1", "outcome": "inactive"},
      {"smiles": "CCCc1ccc(O)cc1", "outcome": "inactive"},
      {"smiles": "CC(=O)CCc1ccc(O)cc1", "outcome": "inactive"},
      {"smiles": "CCCCCCOC(C)=O", "outcome": "inactive"},
      {"smiles": "COc1ccccc1NC(=O)CC(C)=O", "outcome": "inactive"},
      {"smiles": "CC(=N[Si](C)(C)C)O[Si](C)(C)C", "outcome": "inactive"},
      {"smiles": "CCOC(=O)CC(C)C", "outcome": "inactive"},
      {"smiles": "O=c1cc[nH]cc1", "outcome": "inactive"},
      {"smiles": "CCCCC/C=C\\C=C\\C(=O)OCC", "outcome": "inactive"},
      {"smiles": "CCCCN(CCO)CCO", "outcome": "inactive"},
      {"smiles": "CCC(C)(C)C1CCC(=O)CC1", "outcome": "inactive"},
      {"smiles": "CC(C)CCOC(=O)CC(C)C", "outcome": "inactive"}
    ]}
  ]
}
